Values joined by “and” are separate entries in the source; they are usually repeats but may differ in a detail not shown here. Equal values may be shown once. Inconclusive results are not listed. A call without a number means that no potency is given here. Some compounds were tested as several samples or in several runs, with calls that do not always agree. Active and inactive are the calls of the source. The call rests on the fitted dose curve; in most records, active means well fitted inhibition curve with a large enough effect; inconclusive means small, poorly fitted or top-dose-only effect; inactive means flat fitted curve, though single readings scatter.

Here are results for 29 compounds from PubChem BioAssay (NCATS).

The target in experiment [1] is Glutathione peroxidase 1 (Homo sapiens) (UniProt P07203). Description: Primary qHTS Assay for Inhibitors of Recombinant Selenoprotein Glutathione Peroxidase 1 (GPX1) (AID 1845191). Further: nearly all actives have a fitted effect of over 65% in size. Further: potency means the concentration at half of the fitted maximal effect. A digest of the protocol: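 GR-coupled readout: NADPH consumption tracked by fluorescence, ex 340/em 450 nm, at t=0 and after 15 min at RT. Final mix 10 nM GPX1, 1 mM GSH, 0.5 mM CHP, 0.5 mM NADPH, 100 nM GR, 0.01% BSA, following 30 min enzyme–compound preincubation.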
Glutathione peroxidase 1 (Homo sapiens), sequence (P07203 whole entry, looked up): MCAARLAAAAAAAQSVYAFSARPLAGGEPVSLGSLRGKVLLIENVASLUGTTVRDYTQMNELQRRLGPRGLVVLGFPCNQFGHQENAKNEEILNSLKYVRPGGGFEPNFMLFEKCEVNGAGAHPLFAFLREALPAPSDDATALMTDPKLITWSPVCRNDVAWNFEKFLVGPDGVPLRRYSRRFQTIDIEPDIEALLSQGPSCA
For orientation: In qHTS, concentration-response curves come from the screen itself.

Experiment [2] has as its target Phospholipid hydroperoxide glutathione peroxidase GPX4 (Homo sapiens) (UniProt P36969). Put plainly: Primary qHTS Assay for Inhibitors of Recombinant Selenoprotein Glutathione Peroxidase 4 (GPX4) (AID 1845192). Further: nearly all actives have a fitted effect of over 65% in size. On activity change, negative = inhibition: series mostly up to about 50 µM. A digest of the protocol:
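Steps: GPX4 plus compound, 30 min RT; add GR/GSH/NADPH master mix; start with cumene hydroperoxide; read 340/450 nm fluorescence at 0 and 15 min. Finals were 200 nM GPX4, 1 mM GSH, 0.5 mM CHP, 0.5 mM NADPH, 100 nM GR.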

Experiment [3] addresses Luciferin 4-monooxygenase (Photinus pyralis) (UniProt P08659). Description: Primary firefly luciferase (FLuc) qHTS assay for identification of artifact compounds. (AID 1845220). Further: nearly all actives have a fitted effect of over 60% in size. On activity change, negative = inhibition: series mostly up to about 54 µM. The following applies: outcome: dose series up to 54.1 µM. A digest of the protocol:
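D-luciferin and ATP (10 uM each, final) in Tris acetate buffer pH 7.6 were incubated with compounds for 15 min at room temperature. The reaction was started with 10 nM Photinus pyralis luciferase and luminescence read after 5 min. Percent inhibition was fitted to a 4-parameter Hill equation.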

Experiment [4] concerns Nanoluciferase (engineered Oplophorus gracilirostris luciferase). Description: Primary Nanoluciferase (NLuc) qHTS assay for identification of artifact compounds. (AID 1845222). Further: series mostly up to about 54 µM. Put shortly: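 Diluted conditioned medium from NLuc-expressing S16 cells treated with compounds for 15 min at room temperature, then Nano-Glo substrate added; luminescence read after 5 min. Percent inhibition versus no-enzyme and DMSO controls fitted to 4-parameter Hill equation.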

Phospholipid hydroperoxide glutathione peroxidase GPX4 (Homo sapiens), sequence (P36969 whole entry, looked up): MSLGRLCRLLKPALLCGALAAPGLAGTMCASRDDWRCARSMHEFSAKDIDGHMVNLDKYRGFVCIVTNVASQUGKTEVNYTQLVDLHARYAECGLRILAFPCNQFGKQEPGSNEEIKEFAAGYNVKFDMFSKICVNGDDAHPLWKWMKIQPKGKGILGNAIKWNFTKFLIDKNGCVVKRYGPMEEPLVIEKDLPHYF

As to `CN(C)CCc1c[nH]c2ccc(CS(=O)(=O)N3CCCC3)cc12`, the Potency entry in experiment [1] and in experiment [2] was “inactive” in each case.

As for `CCC(C)(C)c1ccc(CC(C)CN2C[C@@H](C)O[C@@H](C)C2)cc1` (stereo not given in full), the Potency result in experiment [1] and in experiment [2] was “inactive” each time.

Consider `CCCN[C@H]1CCc2nc(N)sc2C1`, for which the Potency result in experiment [1] and in experiment [2] was “inactive” each time.

For the compound `Cc1nnc(C(=O)NC(C)(C)c2nc(C(=O)NCc3ccc(F)cc3)c(O)c(=O)n2C)o1`, the Potency entry in experiment [1] and in experiment [2] was “inactive” each time. Also, the call in experiment [3] and in experiment [4] was inactive.

For `CCC(=O)O[C@]1(C(=O)CCl)[C@@H](C)C[C@H]2[C@@H]3CCC4=CC(=O)C=C[C@]4(C)[C@@]3(F)[C@@H](O)C[C@@]21C`, the Potency entry in experiment [1] and in experiment [2] was “inactive” each time.

With `CNCC[C@H](Oc1cccc2ccccc12)c1cccs1`, the Potency result in experiment [2] is “inactive”.

With `NC1(c2ccc(-c3nc4ccn5c(=O)[nH]nc5c4cc3-c3ccccc3)cc2)CCC1`, the Potency result in experiment [1] and in experiment [2] was “inactive” throughout. For the same compound, the compound was classed as inactive in experiment [3] and in experiment [4].

As for `C[C@@H]1CN(c2c(F)c(N)c3c(=O)c(C(=O)O)cn(C4CC4)c3c2F)C[C@H](C)N1`, the Potency entry in experiment [1] and in experiment [2] was “inactive” each time.

Regarding `COc1cc2c(Nc3ccc(Br)cc3F)ncnc2cc1OCC1CCN(C)CC1`, the Potency result in experiment [1] and in experiment [2] was “inactive” in each case. The compound was classed as inactive in experiment [3] and in experiment [4].

For the compound `Clc1ccccc1CN1CCc2sccc2C1`, the Potency entry in experiment [1] and in experiment [2] was “inactive” throughout.

As for `O=C(NCC1CN(c2ccc(N3CCOCC3=O)cc2)C(=O)O1)c1ccc(Cl)s1` (stereo not given), the Potency result in experiment [1] and in experiment [2] was “inactive” in each case. In addition, the result in experiment [3] and in experiment [4] was inactive.

Turning to `CC(C(=O)O)c1ccc2c(c1)CC(=O)c1ccccc1S2` (stereo not given), the Potency result in experiment [1] was “inactive and 16.1 µM (active)”. Also, the Potency result in experiment [2] is “inactive”. Also, the call in experiment [3] and in experiment [4] was inactive.

`CC(=O)[C@H]1CC[C@H]2[C@@H]3CCC4=CC(=O)CC[C@]4(C)[C@H]3CC[C@]12C`: the Potency result in experiment [1] and in experiment [2] was “inactive” in each case.

On to `CC[C@H](C)C(=O)O[C@H]1C[C@@H](C)C=C2C=C[C@H](C)[C@H](CC[C@@H]3C[C@@H](O)CC(=O)O3)[C@H]21`, for which the Potency result in experiment [1] and in experiment [2] was “inactive” in each case. The outcome in experiment [3] and in experiment [4] was inactive.

Take `NC(=O)N1c2ccccc2CC(=O)c2ccccc21`: in experiment [2], the Potency result is “inactive”.

Consider `O=C(O)CCn1c2c(c3ccccc31)C[C@H](NS(=O)(=O)c1ccc(F)cc1)CC2`, for which the Potency result in experiment [1] and in experiment [2] was “inactive” in each case. For the same compound, the compound was classed as inactive in experiment [3] and in experiment [4].

As for `CC1(C)[C@H](C(=O)O)N2C(=O)C[C@H]2S1(=O)=O`, the Potency entry in experiment [1] and in experiment [2] was “inactive” throughout. For the same compound, the outcome in experiment [3] and in experiment [4] was inactive.

Take `CCOCC(O)COc1ccc(NC(=O)CC[S+](C)C)cc1` (stereo not given): the Potency entry in experiment [1] and in experiment [2] was “inactive” throughout.

For the compound `CNC(=O)c1cc(Oc2ccc(NC(=O)Nc3ccc(Cl)c(C(F)(F)F)c3)cc2)ccn1`, the Potency result in experiment [1] and in experiment [2] was “inactive” in each case. The call in experiment [3] and in experiment [4] was inactive.

Turning to `CC1=NN(c2ccccc2)C(=O)C1`, the Potency result in experiment [1] and in experiment [2] was “inactive” throughout. In addition, the call in experiment [3] and in experiment [4] was inactive.

Regarding `C#CCN[C@@H]1CCc2ccccc21`, the Potency result in experiment [1] and in experiment [2] was “inactive” in each case.

Turning to `Nc1ccc(S(=O)(=O)Nc2ccccn2)cc1`, the Potency result in experiment [1] and in experiment [2] was “inactive” throughout.

On to `CCCCc1oc2ccc(NS(C)(=O)=O)cc2c1C(=O)c1ccc(OCCCN(CCCC)CCCC)cc1`, for which the Potency result in experiment [1] and in experiment [2] was “inactive” each time. Besides, the compound was called inactive in experiment [3] and in experiment [4].

With `CN1CCCC(n2nc(Cc3ccc(Cl)cc3)c3ccccc3c2=O)CC1` (stereo not given), the Potency entry in experiment [1] and in experiment [2] was “inactive” in each case.

Regarding `Cn1c(=O)c2c(ncn2CC(O)CO)n(C)c1=O` (stereo not given), the Potency result in experiment [1] and in experiment [2] was “inactive” in each case.

As to `Nc1nc(F)nc2c1ncn2[C@@H]1O[C@H](CO)[C@@H](O)[C@@H]1O`, the Potency entry in experiment [1] and in experiment [2] was “inactive” in each case. In addition, the compound was classed as inactive in experiment [3] and in experiment [4].

Turning to `Cc1c(-c2ccc(O)cc2)n(Cc2ccc(OCCN3CCCCCC3)cc2)c2ccc(O)cc12`, the Potency entry in experiment [1] and in experiment [2] was “inactive” in each case.

Take `O=P(O)(O)C(O)(Cc1cccnc1)P(=O)(O)O`: the Potency entry in experiment [1] and in experiment [2] was “inactive” each time. Further, the activity change, negative = inhibition in experiment [3] is -16.9% [at 6.45 µM] (inactive). Also, the compound was classed as inactive in experiment [3] and in experiment [4].

In the case of `Cc1onc(-c2ccccc2Cl)c1C(=O)N[C@@H]1C(=O)N2[C@@H]1SC(C)(C)[C@@H]2C(=O)O`, the Potency result in experiment [1] and in experiment [2] was “inactive” in each case. Besides, the result in experiment [3] and in experiment [4] was inactive.
